Marburg entry inh: Marburg virus entry inhibition; Marburg virus pseudotyped entry inhibition, cell reporter; Potency, µM (series often up to 37.8 µM), hits mostly inhibitors; 300,000 tested, 1.8% active; AID 540276; calls by dose curve; tested in HEK293 cells
Vaccinia Venus: inhibitors of vaccinia virus (Venus reporter). Vaccinia virus Venus reporter expression, fluorescence. Potency, µM (series often up to 36.5 µM), actives largely listed as inhibitors. 330,000 tested, 0.46% active; calls by dose curve; tested in A549 cells; also: nearly all actives have a fitted effect of over 30% in size
Lassa entry inh: blocks Lassa virus binding to or entry into cells; Lassa virus pseudotype entry inhibition, cell reporter; Potency, µM (doses to about 37.9 µM), usual class: inhibitors; 300,000 tested, 1.2% active; AID 540256; calls by dose curve; tested in HEK293 cells; also: nearly all actives have a fitted effect of over 50% in size
Vaccinia mCherry: vaccinia inhibition (mCherry reporter); Vaccinia virus mCherry reporter infection, fluorescence; Potency, µM (top dose mostly 36.5 µM), actives largely listed as inhibitors; 310,000 tested, 0.63% active; calls by dose curve; tested in A549 cells; also: nearly all actives have a fitted effect of over 35% in size
Sm TGR inh: blocks Schistosoma mansoni thioredoxin glutathione reductase; Potency, µM (highest dose often 114 µM), hits mostly inhibitors; purified TGR, DTNB reduction, TNB absorbance 405 nm; 360,000 tested, 3% active; Q962Y6; active = well fitted inhibition curve with a large enough effect; inconclusive = small, poorly fitted or top-dose-only effect; inactive = no such curve, though single readings can be large or run the other way; also: nearly all actives have a fitted effect of over 60% in size
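First, TGR (20 nM dispensed) and NADPH were mixed with compound. Second, a 15 min room-temperature incubation followed. Third, further NADPH and then DTNB were added to start the reaction. Finally, TNB absorbance was monitored kinetically.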
FMDV inh: blocks foot and mouth disease virus | FMDV antiviral cell-based qHTS | Potency, µM (highest dose often 57.9 µM), usual class: inhibitors | 410,000 tested, 1.2% active; calls by dose curve; tested in HEK293T cells; also: read-out not given here; nearly all actives have a fitted effect of over 45% in size
Hits are given with their value; . = inactive; ? = inconclusive; / = no result given; ! = a repeat was not active; [ ] = dose if it differs, or a comment. A selection: hits, their analogues and other compounds. The true share with any hit is near 5.4%.

SMILES	Marburg entry inh	Vaccinia Venus	Lassa entry inh	Vaccinia mCherry	Sm TGR inh	FMDV inh
CS(=O)(=O)n1nc(-c2ccco2)nc1NCc1ccccc1Cl	.	.	.	?	.	.
O=C(c1ccco1)N(c1ccccn1)c1ccccn1	.	/	.	/	.	.
COc1ccc(C2CC(c3ccccc3)=NN2c2ccc(S(N)(=O)=O)cc2)cc1OC (centres undefined)	?	.	11µM	?	.	.
c1ccc(-c2ccc([C@H](c3ccccc3)n3ccnc3)cc2)cc1	.	/	/	/	/	/
CCOC(=O)C1CCN(c2cc3c(cc2NC(=O)c2ccccc2Cl)n(C)c(=O)n3C)CC1	?	.[7.34 µM]	2.51µM	.[7.34 µM]	.	.
Cc1nn2c(=O)cc(CN(C)c3ccccc3)nc2s1	/	.	.	.	.	.
CC(C)COc1ccc(C(=O)Nc2nnc(S(=O)(=O)N(C)Cc3ccco3)s2)cc1	/	.	.	.	.	.
O=C(Nc1nnc(CSCc2ccc(Cl)cc2)s1)c1cccc([N+](=O)[O-])c1	.	.	?	.	.	.
Cc1nn(Cc2ccc(Cl)c(Cl)c2)c(C)c1NC(=O)c1cc(CC(C)C)on1	/	?	/	11µM	.	?
NC(=O)c1c(NC(=O)CSc2nnc(Cc3ccccc3)n2Cc2ccco2)sc2c1CCC2	.	.	.	?	25µM	.
CS(=O)(=O)N1CCCC(c2nc(-c3ccc(S(=O)(=O)NCc4ccccc4)cc3)no2)C1 (centres undefined)	0.13µM!	/	?	/	.	?
COc1ccc(OC)c(C2C(C(=O)c3ccc(C)o3)=C(O)C(=O)N2CCN2CCOCC2)c1 (centres undefined)	/	/	/	/	?	.
Cc1ccc(CNC(=O)CCC2CCCN(C(=O)CCC(F)(F)F)C2)o1 (centres undefined)	.	.	.	.	13µM	.
CC1(C)[C@@]2(C(=O)N(CCC#N)CCC#N)CC[C@]1(C)C(=O)C2	.	/	/	/	/	/
CC1(C)CC(=O)C(C=NCCN2CCN(C(=O)CCl)CC2)=C(O)C1	/	/	/	/	17.8µM	.
CC(=O)CSc1nnc2c3ccccc3nc(C(C)(C)C)n12	/	/	/	/	.	.
CCOC(=O)c1cc(CNC(=O)c2c(C)oc3c2CCCC3)c(C)o1	?	.	?	.[1.46 µM]	22µM	.
CCCCCCn1c([C@H](C)O)nc2ccccc21	.	/	/	/	/	/
COc1ccc(-n2c(CNC(=O)c3cccc4ccccc34)nnc2SC)cc1	/	.	/	.	/	.
Cc1cc(C)c(S(=O)(=O)/N=C2/C=C(SCC(=O)O)C(=O)c3ccccc32)cc1C	?	.	.	.	3.5µM	.
C=CCCCN1C=C(C(=O)OCC)C(c2ccccc2)NC1=O (centres undefined)	.	/	/	/	/	/
CC(C)(C)c1cc(CN2CCC(O)CC2)cc(C(C)(C)C)c1O	?	/	.	/	7.9µM	.
CC(=O)c1ccc(S(=O)(=O)N2CCn3cccc3C2C)cc1 (centres undefined)	/	/	/	/	35µM	.
CCOC(=O)N1CCc2c(sc(NC(=O)C3COc4ccccc4O3)c2C(N)=O)C1 (centres undefined)	/	/	/	/	.	40µM
CCCC(CCC)C(=O)Nc1cccc(-c2cn3cccnc3n2)c1	/	.	.	.	.	.
SMILES	Marburg entry inh	Vaccinia Venus	Lassa entry inh	Vaccinia mCherry	Sm TGR inh	FMDV inh
CCCC1(CCC)C(=O)NC(=NCc2ccccc2)NC1=O	?	16µM	.	?	.	.
COc1cccc(CNC(=O)CCC2CCCN(C(=O)c3ccccc3N(C)C)C2)c1 (centres undefined)	?	.	.	.	79µM	.
O=[N+]([O-])c1cc(C=Nc2cccc3c(O)cccc23)ccc1Cl	/	/	/	/	40µM	/
COc1cc(/C=C(\C#N)c2nc3ccccc3c(=O)[nH]2)cc(OC)c1OC	/	.	.	.	.	.
O=C(NC(=S)Nc1ccc(CN2CCOCC2)cc1)c1cccc(F)c1	?	.	?	.	?	.
O=C(Cc1cccs1)Nc1nc(-c2ccccc2)cs1	?	/	1.6µM	/	.	?
Cc1cnc(SCC2CCCO2)nc1C1CCCN(C(=O)C2=NNC(=O)CC2)C1 (centres undefined)	/	.	/	.	/	.
O=C(Cn1c(=O)n(Cc2ccc(C(=O)NCc3ccc4c(c3)OCO4)cc2)c(=O)c2ccccc21)Nc1ccc(F)cc1F	.	.	.	.	?	.
Cc1cccc(NC(=O)c2onc3c2CCCC3)n1	1.26µM	.	?	.	.	?
CC(C)(C)C(=O)Nc1ccc(C(=O)N/N=C/c2ccccc2OC(=O)c2ccc(Cl)cc2)cc1	?	?	?	7.9µM	.	.
